Experimental data: PubChem BioAssay (Tox21)
Records with an inconclusive call do not appear. The source made the active and inactive calls. Unless noted, the call rests on the fitted dose curve; in most records, active means well fitted curve in the direction sought with a large enough effect in the repeat runs; inconclusive means weak or mixed curves; inactive means no such curve, though single readings can be large; an effect the other way counts as inactive or inconclusive.

How the values were obtained:
[1] = qHTS assay to identify small molecule antagonists of the glucocorticoid receptor (GR) signaling pathway - cell viability counter screen (AID 720693); conditions: GR-bla HeLa viability, CellTiter-Glo luminescence, 18 h, with 5 nM dexamethasone present; series mostly up to 58.5 µM; further: nearly all actives have a fitted effect of over 55% in size
[2] = qHTS assay for identifying genotoxic compounds that show differential cytotoxicity against isogenic chicken DT40 cell lines with known DNA damage response pathways - wild type cell line (AID 743012); conditions: DT40 wild type chicken cells viability, CellTiter-Glo, 40 h; series mostly up to 68.4 µM; further: nearly all actives have a fitted effect of over 60% in size
Outline: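 Quantitative HTS on parental DT40 cells: 40 h compound treatment at 37 C/5% CO2, with viability then determined by CellTiter-Glo luminescence. Values serve as the DNA repair-proficient reference for differential cytotoxicity.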

[3] = qHTS assay for identifying genotoxic compounds that show differential cytotoxicity against isogenic chicken DT40 cell lines with known DNA damage response pathways - Rev3 mutant cell line (AID 743014); conditions: chicken DT40 Rev3-/- viability, CellTiter-Glo, 40 h; series mostly up to 68.4 µM; further: nearly all actives have a fitted effect of over 55% in size
[4] = qHTS assay for identifying genotoxic compounds that show differential cytotoxicity against isogenic chicken DT40 cell lines with known DNA damage response pathways - Rad54/Ku70 mutant cell line (AID 743015); conditions: DT40 Rad54/Ku70 mutant viability, CellTiter-Glo, 40 h; series mostly up to 66.8 µM; further: nearly all actives have a fitted effect of over 60% in size
[5] = qHTS assay to identify small molecule antagonists of the androgen receptor (AR) signaling pathway using the MDA cell line - cell viability counter screen (AID 743041; further: nearly all actives have a fitted effect of over 45% in size); conditions: MDA-kb2 viability, CellTiter-Fluor, 16 h, cells co-treated with R1881 androgen agonist; series mostly up to 70.3 µM
Outline: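 MDA-kb2 AR-luc cells (MMTV-luciferase, AR/GR responsive) treated with compounds plus R1881 agonist for 16 h at 37C. CellTiter-Fluor added at 15.5 h; fluorescence read after 30 min in the same wells.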

[6] = qHTS assay to identify small molecule antagonists of the thyroid receptor (TR) signaling pathway - cell viability counter screen (AID 743064); conditions: GH3.TRE-Luc viability, CellTiter-Fluor, 24 h; series mostly up to 70.3 µM; further: nearly all actives have a fitted effect of over 50% in size
Outline: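 Fluorescence from CellTiter-Fluor, added after 23.5 h exposure at 37 °C, reported viability of GH3.TRE-Luc cells co-treated with compound and 1 nM T3. Measured in the same wells as the luciferase TR readout.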

[7] = tested on: thyroid hormone receptor (rat, GH3 cells); assay: qHTS assay to identify small molecule agonists of the thyroid receptor (TR) signaling pathway (AID 743066; calls by dose curve); conditions: GH3.TRE-Luc cells, TR agonist luciferase, 24 h; series mostly up to 83.9 µM
[8] = qHTS assay to identify small molecule antagonists of the estrogen receptor alpha (ER-alpha) signaling pathway - cell viability counter screen (AID 743074; calls by dose curve;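 further: HEK293 cells carrying ER-alpha-UAS-bla reporter stimulated with 17beta-estradiol; nearly all actives have a fitted effect of over 45% in size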); conditions: ERalpha-bla HEK293 viability, CellTiter-Glo luminescence, 18 h; series mostly up to 69.4 µM
[9] = qHTS assay to identify small molecule antagonists of the estrogen receptor alpha (ER-alpha) signaling pathway using the BG1 cell line - cell viability counter screen (AID 743081); conditions: BG1Luc4E2 viability, CellTiter-Fluor, 22 h; series mostly up to 70.3 µM;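 further: compound given together with 17beta-estradiol as the ER stimulus; nearly all actives have a fitted effect of over 45% in size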
[10] = biological target: Aromatase (Homo sapiens) (UniProt P11511); assay: qHTS assay to identify aromatase inhibitors (AID 743083); conditions: MCF-7 aro ERE, testosterone-driven ERE luciferase, 24 h; series mostly up to 70.3 µM; further: nearly all actives have a fitted effect of over 55% in size
Sequence of Aromatase (Homo sapiens) (P11511 whole entry, looked up): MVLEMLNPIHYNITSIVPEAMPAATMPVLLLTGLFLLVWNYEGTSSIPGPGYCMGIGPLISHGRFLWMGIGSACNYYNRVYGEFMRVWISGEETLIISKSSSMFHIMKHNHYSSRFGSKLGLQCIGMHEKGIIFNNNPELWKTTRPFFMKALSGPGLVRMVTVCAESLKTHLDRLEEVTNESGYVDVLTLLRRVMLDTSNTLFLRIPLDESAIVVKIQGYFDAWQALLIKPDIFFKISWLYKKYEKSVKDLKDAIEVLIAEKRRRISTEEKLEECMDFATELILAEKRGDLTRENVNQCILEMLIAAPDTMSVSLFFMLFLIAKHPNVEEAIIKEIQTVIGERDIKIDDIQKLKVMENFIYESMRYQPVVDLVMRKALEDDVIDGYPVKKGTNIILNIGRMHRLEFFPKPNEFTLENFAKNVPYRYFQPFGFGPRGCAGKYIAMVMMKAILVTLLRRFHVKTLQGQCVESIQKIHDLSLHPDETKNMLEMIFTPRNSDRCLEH

[11] = qHTS assay to identify small molecule antagonists of the androgen receptor (AR) signaling pathway - cell viability counter screen (AID 743033; further: nearly all actives have a fitted effect of over 45% in size); conditions: AR-bla HEK293 viability, CellTiter-Glo luminescence, 16 h; series mostly up to 58.5 µM
[12] = biological target: Androgen receptor (Homo sapiens) (UniProt P10275); assay: qHTS assay to identify small molecule antagonists of the androgen receptor (AR) signaling pathway (AID 743035; active means well fitted inhibition curve with a large enough effect in the signal ratio in the repeat runs, not every such curve was filed as active; the % refers to the signal ratio); conditions: HEK293 AR-UAS-bla, R1881-stimulated, beta-lactamase FRET, 16 h; series mostly up to 58.5 µM
Sequence of Androgen receptor (Homo sapiens) (P10275 whole entry, looked up): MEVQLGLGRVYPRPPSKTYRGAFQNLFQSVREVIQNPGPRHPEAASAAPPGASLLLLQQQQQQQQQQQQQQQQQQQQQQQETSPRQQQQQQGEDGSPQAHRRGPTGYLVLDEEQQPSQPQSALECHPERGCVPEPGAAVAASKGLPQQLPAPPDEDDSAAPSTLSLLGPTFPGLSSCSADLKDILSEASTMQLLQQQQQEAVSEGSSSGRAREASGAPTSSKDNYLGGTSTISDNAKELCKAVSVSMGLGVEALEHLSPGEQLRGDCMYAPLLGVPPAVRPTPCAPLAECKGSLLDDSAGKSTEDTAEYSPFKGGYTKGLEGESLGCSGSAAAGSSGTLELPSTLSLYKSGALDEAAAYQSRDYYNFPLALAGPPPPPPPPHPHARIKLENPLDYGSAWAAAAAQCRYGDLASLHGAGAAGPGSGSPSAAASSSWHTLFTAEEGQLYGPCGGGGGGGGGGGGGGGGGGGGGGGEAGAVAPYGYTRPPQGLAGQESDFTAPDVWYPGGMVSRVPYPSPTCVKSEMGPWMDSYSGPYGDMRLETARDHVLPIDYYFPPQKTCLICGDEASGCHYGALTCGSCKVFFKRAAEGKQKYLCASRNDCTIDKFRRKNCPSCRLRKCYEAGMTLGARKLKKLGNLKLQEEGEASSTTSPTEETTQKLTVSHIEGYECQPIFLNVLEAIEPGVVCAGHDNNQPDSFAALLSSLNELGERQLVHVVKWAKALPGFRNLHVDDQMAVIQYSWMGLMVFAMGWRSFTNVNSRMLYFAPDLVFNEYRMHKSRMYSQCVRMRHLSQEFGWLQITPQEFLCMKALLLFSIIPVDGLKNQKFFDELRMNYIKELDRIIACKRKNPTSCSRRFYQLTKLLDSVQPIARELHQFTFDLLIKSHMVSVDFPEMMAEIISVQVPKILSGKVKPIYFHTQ
Outline: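 Cell line: GeneBLAzer AR-UAS-bla GripTite (HEK293). Stimulus: R1881 added after compound. Exposure: 16 h, 37C, 5% CO2. Readout: LiveBLAzer B/G FRET fluorescence after 2 h at room temperature.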

[13] = biological target: Androgen receptor (Homo sapiens) (UniProt P10275); assay: qHTS assay to identify small molecule agonists of the androgen receptor (AR) signaling pathway (AID 743036; active means well fitted activation curve with a large enough effect in the signal ratio in the repeat runs, with a control signal flat, not every such curve was filed as active; the % refers to the signal ratio); conditions: HEK293 AR-UAS-bla GripTite, beta-lactamase FRET ratio, 16 h; series mostly up to 62.4 µM
Outline: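 Fluorescence from a beta-lactamase FRET substrate served as read-out in AR-UAS-bla GripTite HEK293 cells. Cells were treated with DMSO-dissolved compounds for 16 h at 37C, then with LiveBLAzer B/G substrate for 2 h at room temperature.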

[14] = biological target: Androgen receptor (Homo sapiens) (UniProt P10275); assay: qHTS assay to identify small molecule agonists of the androgen receptor (AR) signaling pathway using the MDA cell line (AID 743040; further: nearly all actives have a fitted effect of over 20% in size); conditions: MDA-kb2 AR-luc cells, MMTV luciferase, 16 h; series mostly up to 70.3 µM
Outline: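 MDA-kb2 breast carcinoma cells carrying MMTV-luciferase (responsive to AR and GR), plated 5 h then treated 16 h with compounds at 37C, 0% CO2. Read-out was ONE-Glo luminescence after 30 min at room temperature.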

[15] = biological target: Androgen receptor (Homo sapiens) (UniProt P10275); assay: qHTS assay to identify small molecule antagonists of the androgen receptor (AR) signaling pathway using the MDA cell line (AID 743042; further: nearly all actives have a fitted effect of over 55% in size); conditions: MDA-kb2 AR-luc, MMTV luciferase, R1881 antagonist, 16 h; series mostly up to 70.3 µM
Outline: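 MDA-kb2 breast carcinoma cells carrying MMTV-luciferase (AR/GR responsive) were co-treated with compounds and the agonist R1881 for 16 h at 37C. Inhibition read as ONE-Glo luminescence; CellTiter-Fluor fluorescence measured in parallel for cytotoxicity.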

[16] = biological target: Estrogen receptor (Homo sapiens) (UniProt P03372); assay: qHTS assay to identify small molecule antagonists of the estrogen receptor alpha (ER-alpha) signaling pathway (AID 743069; active means well fitted curve in the direction sought with a large enough effect in the signal ratio in the repeat runs, not every such curve was filed as active; the % refers to the signal ratio); conditions: HEK293 ER-alpha-UAS-bla, beta-lactamase ratio, antagonist mode; series mostly up to 69.4 µM
Sequence of Estrogen receptor (Homo sapiens) (P03372 whole entry, looked up): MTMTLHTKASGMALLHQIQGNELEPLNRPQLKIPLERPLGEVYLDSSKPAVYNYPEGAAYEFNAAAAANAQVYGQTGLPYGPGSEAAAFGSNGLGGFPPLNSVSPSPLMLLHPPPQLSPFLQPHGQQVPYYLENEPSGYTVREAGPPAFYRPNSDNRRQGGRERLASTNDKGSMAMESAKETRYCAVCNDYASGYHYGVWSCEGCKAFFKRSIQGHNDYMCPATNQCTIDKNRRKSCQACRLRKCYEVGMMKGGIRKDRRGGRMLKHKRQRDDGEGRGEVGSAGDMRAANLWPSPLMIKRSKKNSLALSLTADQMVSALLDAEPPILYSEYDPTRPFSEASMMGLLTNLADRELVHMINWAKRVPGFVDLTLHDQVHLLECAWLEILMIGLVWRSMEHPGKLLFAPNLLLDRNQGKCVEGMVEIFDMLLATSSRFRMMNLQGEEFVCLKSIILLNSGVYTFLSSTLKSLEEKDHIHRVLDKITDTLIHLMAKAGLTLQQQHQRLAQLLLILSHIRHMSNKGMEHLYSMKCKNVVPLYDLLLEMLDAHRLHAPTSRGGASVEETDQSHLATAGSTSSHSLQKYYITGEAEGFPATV
Outline: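 HEK293 ER-alpha-UAS-bla GripTite cells, held overnight in 2% charcoal-stripped FBS, 5,000 cells/well, preincubated 4 h, then compound plus 17beta-estradiol for 18 h at 37C. Beta-lactamase read by LiveBLAzer B/G FRET substrate, 2 h at room temperature.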

[17] = biological target: Estrogen receptor (Homo sapiens) (UniProt P03372); assay: qHTS assay to identify small molecule agonists of the estrogen receptor alpha (ER-alpha) signaling pathway (AID 743075; calls by dose curve); conditions: HEK293 ER-alpha-UAS-bla, beta-lactamase FRET ratio, 18 h; series mostly up to 70.1 µM
[18] = biological target: Estrogen receptor (Homo sapiens) (UniProt P03372); assay: qHTS assay to identify small molecule agonists of the estrogen receptor alpha (ER-alpha) signaling pathway using the BG1 cell line (AID 743079); conditions: BG1Luc4E2 cells, ERE-luciferase agonist, 22 h; series mostly up to 70.3 µM; further: nearly all actives have a fitted effect of over 20% in size
[19] = qHTS assay to identify small molecule antagonists of the estrogen receptor alpha (ER-alpha) signaling pathway using the BG1 cell line (AID 743080; calls by dose curve;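 further: BG1 cells stimulated with 17beta-estradiol alongside compound; nearly all actives have a fitted effect of over 25% in size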); conditions: BG1Luc4E2 ERE-luciferase antagonist mode, luminescence; series mostly up to 70.3 µM
Outline: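 Readout is ONE-Glo luminescence, taken 30 min at room temperature after reagent addition, preceded by a CellTiter-Fluor viability read; BG1-Luc-4E2 cells had received compound and 17beta-estradiol for 21.5 h at 37 C.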

[20] = qHTS assay to identify small molecule antagonists of the thyroid receptor (TR) signaling pathway (AID 743065); conditions: GH3.TRE-Luc, T3-stimulated luciferase inhibition, 23.5 h; series mostly up to 70.3 µM; further: nearly all actives have a fitted effect of over 55% in size
Outline: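 GH3.TRE-Luc rat pituitary cells (two TREs driving luciferase) were dosed with compound, then stimulated with 1 nM T3 (final) for 23.5 h at 37 C. ONE-Glo luminescence was the read-out, with CellTiter-Fluor fluorescence as the cytotoxicity counter-screen.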

Measured: Potency

CC(C)c1ccccc1O
inactive: [1] | [2] | [3] | [4] | [5] | [6] | [7] | [8] | [9] | [10]

CC(C)=CC(C)(C)C
inactive: [1] | [2] | [3] | [4] | [11] | [5] | [7] | [8] | [9]

CN[C@@H]1[C@H](O)[C@H](NC)[C@H]2O[C@@]3(O)C(=O)C[C@@H](C)O[C@H]3O[C@@H]2[C@H]1O
not listed: [6] | [9] | [11] | [20]
inactive: all other assays above

COc1ccc(N=Nc2cc(C)c(N=Nc3ccc(S(=O)(=O)O)cc3)cc2OC)cc1
inactive: [1] | [2] | [3] | [4] | [11] | [5] | [6] | [8] | [10]

FC(F)(F)c1ccc(Cl)cc1Cl
inactive: [1] | [2] | [3] | [4] | [11] | [5] | [20] | [7] | [8] | [9] | [10]

Cc1cc(C)cc([N+](=O)[O-])c1
not listed: [6] | [12] | [13] | [14] | [15] | [20]
inactive: all other assays above

CCN1CN(CC)CN(CC)C1
not listed: [6] | [12] | [13] | [14] | [15]
inactive: all other assays above

Cc1nc2ccccc2c(=O)o1
not listed: [6] | [11] | [12] | [13] | [14] | [15]
inactive: all other assays above

NS(=O)(=O)c1ccc(Cl)c(S(N)(=O)=O)c1
not listed: [6] | [12] | [13] | [14] | [15]
inactive: all other assays above

Cc1c(C(C)C)c(=O)n(-c2ccccc2)n1C
not listed: [11] | [12] | [13] | [14] | [15]
inactive: all other assays above

Cc1cccc(NC(=S)N(C)C)c1
inactive: [1] | [2] | [3] | [4] | [11] | [5] | [20] | [7] | [8] | [9]

OCCCCCCCl
not listed: [6] | [12] | [13] | [14] | [15] | [18]
inactive: all other assays above

CCOC(=O)C(C)(C)C
not listed: [6] | [11] | [12] | [13] | [14] | [15]
inactive: all other assays above

CCC(C)N (stereo not given)
not listed: [11] | [12] | [13] | [14] | [15]
inactive: all other assays above

CCC(CO)CO
not listed: [3] | [12] | [13] | [14] | [15]
inactive: all other assays above

COc1cccc2sc(N)nc12
not listed: [3] | [12] | [13] | [14] | [20]
inactive: all other assays above

CO[Si](CCCCl)(OC)OC
not listed: [3] | [6] | [12] | [13] | [14] | [15]
inactive: all other assays above

C=CC(C)(O)CC/C=C(\C)CC (stereo not given)
not listed: [3] | [12] | [13] | [14] | [15]
inactive: all other assays above

CC(=O)N(CC(O)CO)c1c(I)c(C(=O)NCC(O)CO)c(I)c(C(=O)NCC(O)CO)c1I (stereo not given)
not listed: [3] | [12] | [13] | [14] | [15]
inactive: all other assays above

CCC1COC(=O)O1 (stereo not given)
not listed: [3] | [12] | [13] | [14] | [15]
inactive: all other assays above
